Records with an inconclusive call do not appear. Activity calls are given as the source filed them. Rule for the calls, unless noted: active = hit-call score of the fitted dose curve at least 0.9, where 1 is the maximum; inactive = score below 0.9.
How the values were obtained:
[1] = ATG_NF_kB_CIS: Attagene CIS-FACTORIAL HepG2 Assay for human Nuclear Factor Kappa B (NF-kB) (AID 2282991); settings: HepG2 Attagene cis-factorial NF-kB reporter mRNA; actives raise or lower the signal
Outline: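 Multiplexed cis-reporter assay in transiently transfected HepG2. 24 h treatment; RNA isolated, RT-PCR, labelled fragments resolved by CE. DMSO baseline.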

[2] = ATG_NRF2_ARE_CIS: Attagene CIS-FACTORIAL HepG2 Assay for human Nuclear Factor Erythroid 2 Related Factor 2 (NFR2) response to Antioxidant Response Elements (ARE) (AID 2282992); settings: HepG2 Attagene ARE/NRF2 reporter, transcription factor activity; actives raise or lower the signal
Outline: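 Endogenous transcription factor activity read out as reporter transcript levels (RT-PCR plus capillary electrophoresis, fluorescence) in transiently transfected HepG2 cells. Measured at 24 h after dosing; gain or loss of signal fitted versus DMSO.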

[3] = ATG_Oct_MLP_CIS: Attagene CIS-FACTORIAL HepG2 Assay for human Octamer-Binding Transcription Factor (Oct) (AID 2282993); settings: HepG2 Attagene cis-factorial Oct reporter, mRNA; actives raise or lower the signal
Outline: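 HepG2 cells transiently transfected with cis-element-driven reporter transcription units (endogenous TF activity); 24 h compound exposure. Reporter mRNA quantified by RT-PCR, 6-FAM labelling, HpaI digestion and capillary electrophoresis; bidirectional fit versus DMSO baseline.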

[4] = molecular target: Cellular tumor antigen p53 (Homo sapiens) (UniProt P04637); experiment: ATG_p53_CIS: Attagene CIS-FACTORIAL HepG2 Assay for human p53 Transcription Factor (AID 2282994); settings: HepG2 p53 cis-element reporter, Attagene mRNA; actives raise or lower the signal
Sequence of Cellular tumor antigen p53 (Homo sapiens) (P04637 whole entry, looked up): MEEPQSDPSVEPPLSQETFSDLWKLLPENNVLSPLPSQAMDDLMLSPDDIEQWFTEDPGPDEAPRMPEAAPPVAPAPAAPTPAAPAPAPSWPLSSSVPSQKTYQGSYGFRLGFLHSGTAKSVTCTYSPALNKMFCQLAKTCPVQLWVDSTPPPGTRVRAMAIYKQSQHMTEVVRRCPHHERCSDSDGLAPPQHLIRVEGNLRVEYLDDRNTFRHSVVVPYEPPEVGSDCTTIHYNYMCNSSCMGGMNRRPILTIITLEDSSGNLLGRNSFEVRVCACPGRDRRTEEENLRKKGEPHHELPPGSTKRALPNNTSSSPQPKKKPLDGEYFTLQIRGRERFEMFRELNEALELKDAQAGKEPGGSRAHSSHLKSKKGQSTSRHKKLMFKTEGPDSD
Outline: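 Endogenous p53 activity read in transiently transfected HepG2 from a cis-element-driven reporter transcript after 24 h exposure. RNA reverse-transcribed, PCR-amplified, fluorescently labelled and sized by capillary electrophoresis; gain or loss fitted against DMSO baseline.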

[5] = BSK_3C_uPAR: BioMAP Diversity Plus: 3C Assay for Urokinase-type plasminogen activator receptor (uPAR) Biomarker Activity (AID 2282998); settings: BioMAP 3C HUVEC, uPAR biomarker ELISA; actives raise or lower the signal
Outline: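 Primary human umbilical vein endothelial cells, 3C system; surface uPAR measured by ELISA 24 h after dosing. Cytotoxicity via SRB total protein in parallel cultures; bidirectional fit against DMSO.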

[6] = BSK_4H_Eotaxin3: BioMAP Diversity Plus: 4H Assay for Eotaxin 3 Biomarker Activity (AID 2283000); settings: primary human endothelial cells (HUVEC); actives raise or lower the signal
Outline: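 HUVEC, 24 h post-dose, ELISA for Eotaxin-3/CCL26. Gain or loss of signal fitted bidirectionally vs DMSO baseline.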

[7] = molecular target: human Peroxisome Proliferator-activated Receptor alpha (PPARa), PPARA (gene 5465) (UniProt Q07869); experiment: ATG_PPARa_TRANS: Attagene TRANS-FACTORIAL HepG2 Assay for human Peroxisome Proliferator-activated Receptor alpha (PPARa) (AID 2283001; active = hit-call score of the fitted dose curve at least 0.9, where 1 is the maximum)
Sequence of human Peroxisome Proliferator-activated Receptor alpha (PPARa), PPARA (gene 5465) (Q07869 whole entry, looked up, the tested form may be a part): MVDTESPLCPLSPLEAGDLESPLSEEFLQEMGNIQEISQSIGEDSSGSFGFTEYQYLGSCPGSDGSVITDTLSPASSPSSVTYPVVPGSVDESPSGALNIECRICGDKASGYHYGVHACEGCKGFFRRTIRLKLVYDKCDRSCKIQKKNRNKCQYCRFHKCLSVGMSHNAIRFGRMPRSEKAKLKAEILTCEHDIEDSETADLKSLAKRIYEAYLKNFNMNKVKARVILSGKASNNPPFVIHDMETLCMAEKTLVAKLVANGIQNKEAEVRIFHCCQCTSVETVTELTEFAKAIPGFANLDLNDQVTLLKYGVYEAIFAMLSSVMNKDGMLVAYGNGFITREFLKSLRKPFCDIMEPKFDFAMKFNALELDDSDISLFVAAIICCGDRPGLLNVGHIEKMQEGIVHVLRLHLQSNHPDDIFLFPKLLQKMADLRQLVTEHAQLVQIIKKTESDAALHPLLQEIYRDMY
Outline: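 Exposure: 24 h, transiently transfected HepG2 cells. Endpoint: GAL4-UAS reporter mRNA, RT-PCR with capillary electrophoresis fluorescence. Baseline: DMSO; increases fitted.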

[8] = read-out: Intercellular Adhesion Molecule 1 (ICAM1), ICAM1 (gene 3383); experiment: BSK_3C_ICAM1: BioMAP Diversity Plus: 3C Assay for Intercellular Adhesion Molecule 1 (ICAM1) Biomarker Activity (AID 2283003); settings: primary human endothelial cells (HUVEC); actives raise or lower the signal
Outline: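 ELISA read-out of ICAM-1; HUVEC (primary human), 3C system, 24 h post-dosing; bidirectional fit vs DMSO baseline.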

[9] = BSK_3C_Proliferation: Cell Proliferation Assessment in the BioMAP Diversity Plus: 3C Assay (AID 2283006); settings: primary human endothelial cells (HUVEC);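 for AC50: potency may reflect either rise or fall in cell number versus DMSO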
Outline: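 HUVEC, sub-confluent; 48 h chemical exposure; 10% TCA fix, 0.1% SRB stain, A560 total protein. Gain or loss of signal fitted both directions vs DMSO control.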

[10] = molecular target: Peroxisome proliferator-activated receptor gamma (Homo sapiens) (UniProt P37231); experiment: ATG_PPARg_TRANS: Attagene TRANS-FACTORIAL HepG2 Assay for human Peroxisome Proliferator-activated Receptor-gamma (PPARg) (AID 2283007; active = hit-call score of the fitted dose curve at least 0.9, where 1 is the maximum)
Sequence of Peroxisome proliferator-activated receptor gamma (Homo sapiens) (P37231 whole entry, looked up): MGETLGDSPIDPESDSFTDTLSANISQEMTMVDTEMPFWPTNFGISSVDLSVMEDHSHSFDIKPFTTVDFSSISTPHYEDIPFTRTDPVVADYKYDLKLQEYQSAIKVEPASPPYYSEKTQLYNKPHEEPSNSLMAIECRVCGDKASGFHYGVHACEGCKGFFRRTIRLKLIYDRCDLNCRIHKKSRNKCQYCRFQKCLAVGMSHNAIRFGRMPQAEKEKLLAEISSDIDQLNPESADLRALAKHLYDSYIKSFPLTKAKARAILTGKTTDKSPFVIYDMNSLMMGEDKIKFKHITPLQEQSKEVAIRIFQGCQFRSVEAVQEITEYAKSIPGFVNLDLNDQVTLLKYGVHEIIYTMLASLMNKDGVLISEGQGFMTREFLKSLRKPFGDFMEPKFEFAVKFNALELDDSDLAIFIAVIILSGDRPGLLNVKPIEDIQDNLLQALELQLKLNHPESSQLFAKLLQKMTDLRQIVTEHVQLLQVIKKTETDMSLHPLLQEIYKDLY
Outline: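 Human hepatoma HepG2, transient MRTU transfection, 24 h treatment. mRNA reporter signal by RT-PCR plus capillary electrophoresis, fluorescence detection; fitted for increase over DMSO negative control.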

[11] = molecular target: human Retinoic Acid Receptor gamma (RARg), RARG (gene 5916) (UniProt P13631); experiment: ATG_RARg_TRANS: Attagene TRANS-FACTORIAL HepG2 Assay for human Retinoic Acid Receptor gamma (RARg) (AID 2283009; active = hit-call score of the fitted dose curve at least 0.9, where 1 is the maximum;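 for AC50: AC50 is for reporter induction above DMSO meaning RARg activation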)
Sequence of human Retinoic Acid Receptor gamma (RARg), RARG (gene 5916) (P13631 whole entry, looked up, the tested form may be a part): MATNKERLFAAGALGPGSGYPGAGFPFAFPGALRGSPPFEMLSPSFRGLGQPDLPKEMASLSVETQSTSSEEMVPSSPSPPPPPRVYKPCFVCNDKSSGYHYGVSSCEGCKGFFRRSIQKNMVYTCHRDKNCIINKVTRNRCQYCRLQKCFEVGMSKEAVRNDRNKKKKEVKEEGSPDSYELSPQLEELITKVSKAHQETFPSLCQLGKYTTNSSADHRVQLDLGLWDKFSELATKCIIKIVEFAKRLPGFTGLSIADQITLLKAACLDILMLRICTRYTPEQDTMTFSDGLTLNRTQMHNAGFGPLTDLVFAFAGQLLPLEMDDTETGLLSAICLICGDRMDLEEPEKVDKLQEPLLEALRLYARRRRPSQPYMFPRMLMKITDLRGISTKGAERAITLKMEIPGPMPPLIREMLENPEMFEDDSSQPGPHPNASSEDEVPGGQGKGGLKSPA
Outline: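 Readout: reporter transcript levels via RT-PCR, 6-FAM primer-extension labelling, HpaI digestion and capillary electrophoresis. Cells: HepG2 carrying transfected RARg-GAL4 chimera plus UAS reporter set. Dosing 24 h; DMSO negative control.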

[12] = molecular target: human RAR-related Orphan Receptor beta (RORb), RORB (gene 6096) (UniProt Q92753); experiment: ATG_RORb_TRANS: Attagene TRANS-FACTORIAL HepG2 Assay for human RAR-related Orphan Receptor beta (RORb) (AID 2283010; active = hit-call score of the fitted dose curve at least 0.9, where 1 is the maximum)
Sequence of human RAR-related Orphan Receptor beta (RORb), RORB (gene 6096) (Q92753 whole entry, looked up, the tested form may be a part): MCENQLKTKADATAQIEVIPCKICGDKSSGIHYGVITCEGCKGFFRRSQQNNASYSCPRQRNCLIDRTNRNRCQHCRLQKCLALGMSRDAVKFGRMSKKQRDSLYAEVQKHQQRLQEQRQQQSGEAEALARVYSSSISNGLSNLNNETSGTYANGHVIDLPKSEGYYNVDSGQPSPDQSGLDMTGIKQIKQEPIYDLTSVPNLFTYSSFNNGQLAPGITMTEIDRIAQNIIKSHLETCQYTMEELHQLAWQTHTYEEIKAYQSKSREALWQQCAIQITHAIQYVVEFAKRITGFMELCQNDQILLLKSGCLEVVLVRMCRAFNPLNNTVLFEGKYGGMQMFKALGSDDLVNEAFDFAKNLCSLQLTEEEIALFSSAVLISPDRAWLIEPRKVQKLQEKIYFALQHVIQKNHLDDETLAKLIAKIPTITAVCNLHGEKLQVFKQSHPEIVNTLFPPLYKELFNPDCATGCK
Outline: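 HepG2, transient MRTU transfection (GAL4-UAS reporters, exogenous NR-Gal4 chimeras); 24 h compound exposure; total RNA → RT-PCR → 6-FAM primer extension → HpaI digest → CE fluorescence. Positive direction vs DMSO baseline.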

[13] = molecular target: human RAR-related Orphan Receptor gamma (RORg), RORC (gene 6097) (UniProt P51449); experiment: ATG_RORg_TRANS: Attagene TRANS-FACTORIAL HepG2 Assay for human RAR-related Orphan Receptor gamma (RORg) (AID 2283011; active = hit-call score of the fitted dose curve at least 0.9, where 1 is the maximum)
Sequence of human RAR-related Orphan Receptor gamma (RORg), RORC (gene 6097) (P51449 whole entry, looked up, the tested form may be a part): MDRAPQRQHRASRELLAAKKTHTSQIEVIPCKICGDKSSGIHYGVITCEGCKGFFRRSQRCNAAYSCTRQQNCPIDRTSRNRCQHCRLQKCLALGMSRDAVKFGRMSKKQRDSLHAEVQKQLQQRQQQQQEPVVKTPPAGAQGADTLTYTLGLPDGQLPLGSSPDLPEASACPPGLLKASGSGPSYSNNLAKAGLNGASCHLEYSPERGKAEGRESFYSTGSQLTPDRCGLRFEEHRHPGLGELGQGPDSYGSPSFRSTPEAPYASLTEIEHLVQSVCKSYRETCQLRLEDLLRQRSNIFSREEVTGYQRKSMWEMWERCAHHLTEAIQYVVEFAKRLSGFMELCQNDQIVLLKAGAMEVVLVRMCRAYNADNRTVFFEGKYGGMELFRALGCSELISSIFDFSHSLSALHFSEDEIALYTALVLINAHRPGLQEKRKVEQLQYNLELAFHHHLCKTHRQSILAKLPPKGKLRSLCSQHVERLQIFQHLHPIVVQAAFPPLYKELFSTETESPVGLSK
Outline: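 Readout: reporter transcript induction (RT-PCR, fluorescent primer extension, capillary electrophoresis) after 24 h compound exposure of transiently transfected HepG2 cells carrying a RORg-Gal4 chimera and GAL4-UAS reporters; DMSO served as baseline, with increasing signal fitted.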

[14] = molecular target: Retinoic acid receptor RXR-alpha (Homo sapiens) (UniProt P19793); experiment: ATG_RXRa_TRANS: Attagene TRANS-FACTORIAL HepG2 Assay for human Retinoid X Receptor alpha (RXRa) (AID 2283012; active = hit-call score of the fitted dose curve at least 0.9, where 1 is the maximum)
Sequence of Retinoic acid receptor RXR-alpha (Homo sapiens) (P19793 whole entry, looked up, the tested form may be a part): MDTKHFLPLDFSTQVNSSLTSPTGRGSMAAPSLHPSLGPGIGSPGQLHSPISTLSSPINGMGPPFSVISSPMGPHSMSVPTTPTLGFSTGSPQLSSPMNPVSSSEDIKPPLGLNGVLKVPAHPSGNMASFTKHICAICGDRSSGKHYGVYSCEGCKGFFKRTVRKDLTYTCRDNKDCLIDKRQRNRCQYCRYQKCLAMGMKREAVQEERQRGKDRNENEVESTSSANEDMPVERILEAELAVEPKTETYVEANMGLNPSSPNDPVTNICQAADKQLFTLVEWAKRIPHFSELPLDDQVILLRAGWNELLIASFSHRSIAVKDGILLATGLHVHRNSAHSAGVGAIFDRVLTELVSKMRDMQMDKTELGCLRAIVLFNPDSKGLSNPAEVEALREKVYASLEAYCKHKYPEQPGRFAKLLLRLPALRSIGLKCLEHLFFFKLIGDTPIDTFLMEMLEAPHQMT
Outline: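 Read-out: fluorescent reporter-transcript fragments quantified by capillary electrophoresis after RT-PCR. Transiently transfected HepG2 cells carrying GAL4-UAS reporters and NR-GAL4 chimeras were exposed to chemical for 24 h; activity scored as increase over DMSO.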

[15] = molecular target: human Retinoid X Receptor beta (RXRb), RXRB (gene 6257) (UniProt P28702); experiment: ATG_RXRb_TRANS: Attagene TRANS-FACTORIAL HepG2 Assay for human Retinoid X Receptor beta (RXRb) (AID 2283013; active = hit-call score of the fitted dose curve at least 0.9, where 1 is the maximum)
Sequence of human Retinoid X Receptor beta (RXRb), RXRB (gene 6257) (P28702 whole entry, looked up, the tested form may be a part): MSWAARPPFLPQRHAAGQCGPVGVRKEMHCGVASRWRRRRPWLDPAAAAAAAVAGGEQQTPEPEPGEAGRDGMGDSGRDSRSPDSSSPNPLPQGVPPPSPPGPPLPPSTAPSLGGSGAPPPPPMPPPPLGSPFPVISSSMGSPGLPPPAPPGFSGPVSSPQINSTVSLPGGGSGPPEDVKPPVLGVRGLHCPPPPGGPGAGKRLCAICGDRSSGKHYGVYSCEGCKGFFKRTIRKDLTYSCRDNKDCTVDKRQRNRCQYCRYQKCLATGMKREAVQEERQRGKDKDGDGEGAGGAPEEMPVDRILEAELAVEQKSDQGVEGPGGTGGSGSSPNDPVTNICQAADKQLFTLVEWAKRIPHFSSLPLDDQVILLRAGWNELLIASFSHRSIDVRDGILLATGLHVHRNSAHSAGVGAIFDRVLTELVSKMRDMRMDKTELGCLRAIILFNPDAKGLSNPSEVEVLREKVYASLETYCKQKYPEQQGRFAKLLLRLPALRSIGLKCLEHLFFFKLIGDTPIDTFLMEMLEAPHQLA
Outline: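 Read-out: reporter mRNA induction via RT-PCR plus capillary electrophoresis fluorescence, analysed as signal increase relative to DMSO. Cells were human HepG2, transiently transfected with GAL4-UAS reporter constructs and chimeric receptor-Gal4 fusions, dosed for 24 h.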

[16] = molecular target: human Thyroid Receptor alpha (THRa1), THRA (gene 7067) (UniProt P10827); experiment: ATG_THRa1_TRANS: Attagene TRANS-FACTORIAL HepG2 Assay for human Thyroid Receptor alpha (THRa1) (AID 2283014; active = hit-call score of the fitted dose curve at least 0.9, where 1 is the maximum)
Outline: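 HepG2 cells transiently transfected with multiplexed GAL4-UAS reporter units for exogenous chimeric THRa1-Gal4; reporter mRNA measured 24 h after dosing by RT-PCR, 6-FAM labelling, HpaI digestion and capillary electrophoresis. Gain-of-signal fitted versus DMSO baseline.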

[17] = BSK_3C_VCAM1: BioMAP Diversity Plus: 3C Assay for Vascular cell adhesion molecule 1 (VCAM1) Biomarker Activity (AID 2282999); settings: BioMAP 3C HUVEC, VCAM1 ELISA, cytokine-stimulated; actives raise or lower the signal
Outline: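 Vascular primary endothelium (human umbilical vein) was exposed to chemicals and assayed 24 h later. VCAM-1 levels came from ELISA, with DMSO serving as baseline for bidirectional fitting.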

[18] = molecular target: human Peroxisome Proliferator-activated Receptor delta (PPARd), PPARD (gene 5467) (UniProt Q03181); experiment: ATG_PPARd_TRANS: Attagene TRANS-FACTORIAL HepG2 Assay for human Peroxisome Proliferator-activated Receptor delta (PPARd) (AID 2283002; active = hit-call score of the fitted dose curve at least 0.9, where 1 is the maximum)
Sequence of human Peroxisome Proliferator-activated Receptor delta (PPARd), PPARD (gene 5467) (Q03181 whole entry, looked up, the tested form may be a part): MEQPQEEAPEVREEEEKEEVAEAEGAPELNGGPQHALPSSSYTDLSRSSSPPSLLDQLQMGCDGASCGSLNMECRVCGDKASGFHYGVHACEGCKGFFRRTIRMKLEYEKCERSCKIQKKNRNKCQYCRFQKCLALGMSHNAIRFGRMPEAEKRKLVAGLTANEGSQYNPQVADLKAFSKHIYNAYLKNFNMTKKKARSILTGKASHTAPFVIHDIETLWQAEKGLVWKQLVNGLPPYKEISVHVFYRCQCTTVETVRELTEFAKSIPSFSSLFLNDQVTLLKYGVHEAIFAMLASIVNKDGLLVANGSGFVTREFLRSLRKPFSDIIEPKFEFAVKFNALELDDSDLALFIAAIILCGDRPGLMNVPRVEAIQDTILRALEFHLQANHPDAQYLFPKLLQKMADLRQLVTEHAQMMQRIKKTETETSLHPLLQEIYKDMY
Outline: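 Measured quantity: GAL4-UAS reporter transcript induction in HepG2 after 24 h chemical dosing, with NR-Gal4 chimeras supplied by transient transfection. Detection by RT-PCR and capillary electrophoresis; upward fit against DMSO.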

[19] = molecular target: Nuclear receptor subfamily 1 group I member 2 (Homo sapiens) (UniProt O75469); experiment: ATG_PXR_TRANS: Attagene TRANS-FACTORIAL HepG2 Assay for human Pregnane X Receptor (PXR) (AID 2283008; active = hit-call score of the fitted dose curve at least 0.9, where 1 is the maximum)
Sequence of Nuclear receptor subfamily 1 group I member 2 (Homo sapiens) (O75469 whole entry, looked up, the tested form may be a part): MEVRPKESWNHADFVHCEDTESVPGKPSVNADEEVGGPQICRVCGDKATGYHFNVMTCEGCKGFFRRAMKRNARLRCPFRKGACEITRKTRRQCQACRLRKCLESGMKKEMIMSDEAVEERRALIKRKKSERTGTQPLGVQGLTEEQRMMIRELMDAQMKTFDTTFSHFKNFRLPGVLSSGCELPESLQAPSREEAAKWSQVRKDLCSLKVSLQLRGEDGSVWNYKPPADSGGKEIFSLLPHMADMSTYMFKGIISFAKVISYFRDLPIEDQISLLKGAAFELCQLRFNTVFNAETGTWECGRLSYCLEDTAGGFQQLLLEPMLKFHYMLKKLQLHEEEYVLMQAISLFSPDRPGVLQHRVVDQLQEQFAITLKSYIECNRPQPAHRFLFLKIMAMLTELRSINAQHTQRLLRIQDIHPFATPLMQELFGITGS
Outline: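 Transactivation by exogenous PXR–GAL4 fusion measured as reporter transcript induction after 24 h compound treatment of transfected human HepG2 cells. Read-out via RT-PCR and capillary electrophoresis of labelled fragments, fitted upward relative to DMSO.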

Measured: AC50

O=C(OC[C@H]1O[C@@H](OC(=O)c2cc(O)c(O)c(OC(=O)c3cc(O)c(O)c(O)c3)c2)[C@H](OC(=O)c2cc(O)c(O)c(OC(=O)c3cc(O)c(O)c(O)c3)c2)[C@@H](OC(=O)c2cc(O)c(O)c(OC(=O)c3cc(O)c(O)c(O)c3)c2)[C@@H]1OC(=O)c1cc(O)c(O)c(OC(=O)c2cc(O)c(O)c(O)c2)c1)c1cc(O)c(O)c(OC(=O)c2cc(O)c(O)c(O)c2)c1
active: [6] 8.95 µM | [9] 9.47 µM
not listed: [17] | [18] | [19]
inactive: all other assays above

CCn1nc(Cc2ccccc2)cc1C1CCN(C[C@H]2C[C@H](N(C)[C@@H](C(=O)O)C(C)C)C[C@@H]2c2cccc(F)c2)CC1
inactive: [3] | [5] | [17] | [6] | [18] | [8] | [9] | [10] | [19]
active: [1] 38.2 µM | [2] 51.5 µM | [4] 100 µM

Fc1ccccc1[C@@H](F)COC1CCC(Nc2ncnc3[nH]ncc23)CC1 (stereo not given in full)
inactive: [1] | [3] | [4] | [18] | [8] | [10] | [19]
active: [2] 6.77 µM | [5] 15.2 µM | [6] 23.6 µM | [9] 29.3 µM

O=C(O)c1cc(N=Nc2ccc(S(=O)(=O)Nc3ccccn3)cc2)ccc1O
active: [10] 57.4 µM
not listed: [7] | [11] | [13] | [16] | [19]
inactive: all other assays above

CC(O)CN(CCN(CC(C)O)CC(C)O)CC(C)O (stereo not given)
not listed: [7] | [10] | [11] | [12] | [16] | [17] | [19]
inactive: all other assays above

O=C(O)CCN(C1(C(=O)NO)CCCC1)S(=O)(=O)c1ccc(Oc2ccc(F)cc2)cc1
not listed: [13] | [18] | [19]
inactive: all other assays above

CC[C@H]1CC[C@H](NCc2cc3c(cc2OC)[C@H]2C[C@H]2C(=O)N3C)[C@H](c2ccccc2)N1
active: [1] 45.2 µM | [3] 64.3 µM | [4] 100 µM | [9] 28.6 µM | [19] 3.94 µM
not listed: [12] | [16]
inactive: all other assays above

C1=CCCC=CCCC=CCC1
active: [2] 159 µM | [11] 26.9 µM | [15] 63.5 µM
inactive: [1] | [3] | [4] | [5] | [17] | [6] | [8] | [9] | [14]

Reference: PubChem BioAssay (EPA / NIEHS)
